The panel holds about 83,000 compounds, 20% with a hit somewhere; the sample as a whole holds those more often.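 Cell lines were cultured in 96-well plates, exposed to a single compound concentration, and assessed for percent growth 48 hours later.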 A number with no mark means an inactive call. The source made the active and inactive calls. Rule for the calls: active = growth percent below 10; inactive = the rest.

For seven compounds, growth results are on record in PubChem BioAssay (NCI).

What all share (experiment): NCI-60 one-dose screen, 48 h (100 = growth as untreated, 0 = no growth, -100 = all killed)
Common to all, as to details: 10 µM unless noted

Test [1] concerns DU-145 prostate.
The subject of test [2] is K-562 leukemia.
Test [3] deals with MALME-3M melanoma.
The test system of test [4] is MDA-MB-231 breast.
Test [5] concerns RXF 393 renal.
For test [6], the system named is SF-268 CNS.
The subject of test [7] is SF-295 CNS.
The subject of test [8] is SF-539 CNS.
Test [9] has as its system UACC-257 melanoma.
The test system of test [10] is M14 melanoma.
Test [11] relates to HCT-15 colon.
Test [12] concerns HT29 colon.
In test [13] the test system is SNB-75 CNS.
In test [14] the test system is SNB-19 CNS.
Test [15] has as its system U251 CNS.
The test system of test [16] is PC-3 prostate.
Test [17] deals with SK-MEL-5 melanoma.
The test system of test [18] is UACC-62 melanoma.
For test [19], the system named is LOX IMVI melanoma.
For test [20], the system named is SK-MEL-28 melanoma.

In the case of `C=C(C)[C@@H]1CC[C@]2(C(=O)NCCCN)CC[C@]3(C)[C@H](CC[C@@H]4[C@@]5(C)CC[C@H](O)C(C)(C)[C@@H]5CC[C@]43C)[C@@H]12`, the growth in test [1] is -100% [100 µM] (active); in [2], 1.1% [100 µM] (active); in test [3], -18.8% [100 µM] (active); in test [4], -47.8% [100 µM] (active); in test [5] it was -42.3% [100 µM] (active); in [6], -16.9% [100 µM] (active). Further, the growth in test [7] is -26.4% [100 µM] (active); in [8], -36.2% [100 µM] (active); in test [9], -46.7% [100 µM] (active); in test [10], 5.07% [100 µM] (active); in test [11] it was -22.1% [100 µM] (active); in test [12] it was 3.9% [100 µM] (active). Further, the growth was -51.6% [100 µM] (active) in test [13]; -29.5% [100 µM] (active) in [14]; -13.8% [100 µM] (active) in test [15]; -53.8% [100 µM] (active) in [16]; -23.9% [100 µM] (active) in test [17]; -22.6% [100 µM] (active) in [18]. Moreover, the growth in [19] is 1.37% [100 µM] (active); in [20], -31.4% [100 µM] (active).
For `O=C(Nc1ccc(C(=O)/C=C/c2ccc(N3CCOCC3)cc2)cc1)Nc1ccc([N+](=O)[O-])cc1`, the growth is 98% in [1]; 68.6% in [2]; 108% in [3]; 94.8% in test [4]; 119% in test [5]; 97.1% in [6]. In addition, the growth in test [7] was 103%; in test [8] it was 109%; in test [9] it was 99%; in [10], 110%; in [11], 92.9%; in test [12] it was 88.6%. For the same compound, the growth in test [13] is 94.7%; in [14] it was 98.4%; in test [15], 85.7%; in test [16], 85.5%; in test [17], 95.1%; in test [18] it was 79.6%. The growth in [19] was 107%; in test [20], 109%.
On to `COc1c(C(C)=O)c(OCCCCOc2c(C(C)=O)c(OC)c3ccoc3c2OC)c(OC)c2occc12`, for which the growth in [1] was 116%; in test [2], 54.3%; in test [3], 48.8%; in [4], 82.7%; in test [5] it was 80.7%; in test [6], 84.3%. The growth in test [7] was 19.7%; in test [8], 105%; in test [9] it was 73.3%; in [10], 99.3%; in test [11], 78.8%; in test [12], 65.9%. Moreover, the growth is 107% in [13]; 80% in test [14]; 79.9% in [15]; 55.2% in test [16]; 51.3% in [17]; 55.8% in [18]. Moreover, the growth in test [19] is 74.5%; in test [20], 96.3%.
Regarding `C[n+]1cccc(NC(=O)c2ccc3ccc4ccc(C(=O)Nc5ccc[n+](C)c5)nc4c3n2)c1`, the growth was 9.79% (active) in [1]; 35.8% in [2]; 81.4% in test [3]; 33.2% in test [4]; 33% in test [5]; 53.3% in test [6]. The growth in test [7] was 5.59% (active); in [8], 37.7%; in test [9], 94.4%; in test [10] it was 53.6%; in test [11], 61.2%; in test [12], 34.2%. For the same compound, the growth is 12.8% in test [13]; 14.3% in test [14]; 13% in test [15]; 55.3% in test [16]; 1.98% (active) in test [17]; -54.4% (active) in test [18]. Further, the growth in [19] is 64.5%; in test [20], 31.2%.
Consider `Cc1ccc(S(=O)(=O)n2cc(C(=O)C(=O)N3CCCCC3)c3ccccc32)cc1`, for which the growth in test [1] is 97.1%; in test [2] it was 69.9%; in [3] it was 84.8%; in test [4] it was 75.2%; in test [5] it was 113%; in test [6], 78%. In addition, the growth in test [7] is 60.4%; in test [8], 90.6%; in test [9], 101%; in [10] it was 89.4%; in test [11] it was 79.9%; in test [12] it was 88.3%. The growth in test [13] is 73.8%; in [14] it was 97.7%; in test [15], 91.3%; in [16], 52.1%; in test [17], 47.3%; in test [18], 49.5%. The results for the growth in test [19] and in test [20] were 71.9% and 172%, respectively.
With `O=C1CC(c2ccccc2)Cc2nc3ccc(Br)cc3cc21` (stereo not given), the growth was -3.21% (active) in test [1]; 6.14% (active) in test [2]; 38.8% in test [3]; 13.2% in test [4]; 28.4% in test [5]; 46.7% in test [6]. The growth in [7] was 17.2%; in test [8] it was 1.6% (active); in test [9], 69.2%; in test [10], 10.2%; in test [11] it was 16%; in [12] it was 2.2% (active). Besides, the growth in [13] was 36.6%; in [14] it was 27.4%; in [15], 18.1%; in test [16], 32%; in [17] it was 2.1% (active); in [18], 36.2%. Further, the growth in test [19] was 31.5%; in [20], 56.7%.
As for `O=C(O)CSCc1nnc2n(Cc3ccccc3)c(=O)c3c4c(sc3n12)CCCC4`, the growth in [1] was 114%; in test [2], 78.6%; in test [3], 112%; in test [4], 83.5%; in test [5], 88.5%; in test [6] it was 112%. The growth in test [7] was 57.9%; in test [8], 101%; in [9], 104%; in test [10] it was 158%; in [11], 101%; in test [12] it was 111%. Moreover, the growth in test [13] is 87.4%; in test [14], 97.3%; in test [15], 102%; in [16], 101%; in [17] it was 103%; in test [18], 75.4%. Further, the figures for the growth in test [19] and in test [20] were 88.1% and 131%, respectively.
